In PubChem BioAssay (EPA / NIEHS):
Inconclusive results are not listed. Calls of active or inactive are those of the source. How the source made its calls, unless noted: active means hit-call score of the fitted dose curve at least 0.9, where 1 is the maximum; inactive means score below 0.9.

Experiments:
[1] = ACEA_ER_80hr: ACEA Biosciences xCELLigence Real-Time Cell Analysis on Estrogen Receptor Agonism for Proliferation (AID 2282667; active means hit-call score of the fitted dose curve at least 0.9, where 1 is the maximum); settings: T47D proliferation, impedance (xCELLigence), 80 h
How it was run: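 Estrogen-driven proliferation is captured as electrode impedance in T47D cells 80 h after compound addition. Test articles ran at 8 concentrations, 1:4 dilutions from 100 uM final, in two replicate plates.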

[2] = APR_HepG2_CellLoss_1hr: Apredica 1-hour HepG2 Assay for Cell Loss (AID 2282668); settings: high-content imaging;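 further: curves fitted both ways against DMSO so gain or loss of cells counts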
How it was run: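 HepG2 cells were treated for 1 h with compound at 0.39–200 uM, in duplicate, in 0.5% DMSO. After formaldehyde fixation, Hoechst 33342-stained nuclei were imaged on an ArrayScan to count cells. Data were fitted bidirectionally versus DMSO.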

[3] = APR_HepG2_NuclearSize_1hr: Apredica 1-hour HepG2 Assay for Nuclear Size (AID 2282670); settings: high-content imaging, actives raise or lower the signal
How it was run: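 HepG2 cells dosed 1 hr with 0.39–200 uM compound (0.5% DMSO), formaldehyde-fixed, Hoechst 33342-stained and imaged at 20x; nuclear diameter from nuclear stain, fitted bidirectionally against DMSO.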

[4] = APR_HepG2_p53Act_1hr: Apredica 1-hour HepG2 Assay for p53 Activation (AID 2282671); settings: high-content imaging, actives raise or lower the signal
How it was run: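 HepG2 cells treated 1 h with compound at 0.39–200 uM (10 concentrations, duplicate) in 0.5% DMSO. Formaldehyde-fixed, permeabilised cells immunostained for p53 with Hoechst 33342; high-content imaging, bidirectional fit versus DMSO.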

[5] = APR_HepG2_MitoticArrest_1hr: Apredica 1-hour HepG2 Assay for Mitotic Arrest (AID 2282672); settings: high-content imaging, actives raise or lower the signal
How it was run: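 HepG2 cells exposed 1 hr to compounds at 0.39–200 uM (0.5% v/v DMSO final), then fixed in 3.7% formaldehyde and immunostained for phospho-histone H3 with Hoechst 33342. Mitotic arrest scored by automated fluorescence imaging, fitted bidirectionally versus DMSO.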

[6] = APR_HepG2_MitoMass_1hr: Apredica 1-hour HepG2 Assay for Mitochondrial Mass (AID 2282674); settings: high-content imaging, actives raise or lower the signal
How it was run: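 HepG2 cells dosed 1 hr with 0.39-200 uM compound (0.5% DMSO), duplicate wells. Mitochondria stained with 250 nM MitoTracker Red CMXRos for 30 min before formaldehyde fixation, imaged at 20x by ArrayScan; bidirectional fit versus DMSO.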

[7] = APR_HepG2_MitoMembPot_1hr: Apredica 1-hour HepG2 Assay for Mitochondrial Membrane Potential (AID 2282675); settings: imaging, actives raise or lower the signal
How it was run: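 HepG2 cells dosed 1 hour with 0.39–200 uM compound in duplicate, 0.5% DMSO final. MitoTracker Red CMXRos (250 nM, 30 min) loaded before formaldehyde fixation; fluorescence quantified by high-content imaging, bidirectional fitting versus DMSO.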

[8] = APR_HepG2_CellCycleArrest_24hr: Apredica 24-hour HepG2 Assay for Cell Cycle Arrest (AID 2282905); settings: imaging, actives raise or lower the signal;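 further: cell cycle arrest scored as ratio of 2N to 4N nuclear DNA content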
How it was run: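 Cell cycle arrest is scored from nuclear DNA content measured by high-content imaging of Hoechst 33342-stained HepG2 cells following 24-hour treatment at ten concentrations up to 200 uM, with DMSO as baseline.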

[9] = APR_HepG2_StressKinase_1hr: Apredica 1-hour HepG2 Assay for Stress Kinase (AID 2282906); settings: HepG2 stress kinase (phospho-c-Jun) imaging, actives raise or lower the signal
How it was run: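 HepG2 cells dosed 0.39-200 uM (0.5% DMSO) for 1 h, then formaldehyde-fixed. Stress kinase read by phospho-c-Jun immunofluorescence using high-content imaging; bidirectional fit vs DMSO.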

[10] = APR_HepG2_NuclearSize_24hr: Apredica 24-hour HepG2 Assay for Nuclear Size (AID 2282907); settings: high-content imaging, actives raise or lower the signal
How it was run: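 Compounds in DMSO (final 0.5%) were added to human HepG2 hepatoma cells at ten concentrations up to 200 uM for 24 hr. Fixed nuclei were stained with Hoechst 33342, and nuclear diameter was quantified from automated images.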

[11] = APR_HepG2_CellLoss_24hr: Apredica 24-hour HepG2 Assay for Cell Loss (AID 2282908); settings: high-content imaging;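 on AC50: fit in both directions so a hit may be cell loss or gain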
How it was run: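 Cell number is quantified by fluorescence imaging of Hoechst 33342-stained nuclei following dosing at 0.39–200 uM in 0.5% DMSO. Curves are fitted in both directions from the DMSO baseline.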

[12] = APR_HepG2_MicrotubuleCSK_24hr: Apredica 24-hour HepG2 Assay for Microtubule CSK Stabilty (AID 2282909); settings: HepG2 microtubule cytoskeleton imaging, actives raise or lower the signal
How it was run: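 Steps: dose HepG2 for 24 h (0.39–200 uM, 0.5% DMSO); fix 30 min in 3.7% formaldehyde at room temperature; permeabilize; stain alpha-tubulin 60 min; image microtubule cytoskeleton at 20x. Signal change fitted in both directions relative to DMSO.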

[13] = APR_HepG2_MitoticArrest_24hr: Apredica 24-hour HepG2 Assay for Mitotic Arrest (AID 2282910); settings: high-content imaging, actives raise or lower the signal
How it was run: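 HepG2 cells, 24 h exposure at 0.39-200 uM (10 concentrations, duplicate, 0.5% DMSO). Fixed, stained for phospho-histone H3 with Hoechst; imaged by high-content microscopy, bidirectional fit versus DMSO.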

[14] = APR_HepG2_MitoMembPot_24hr: Apredica 24-hour HepG2 Assay for Mitochondrial Membrane Potential (AID 2282911); settings: imaging, actives raise or lower the signal
How it was run: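 Mitochondrial dye uptake (MitoTracker Red CMXRos, 250 nM, 30 min pre-fixation) in HepG2 after 24 hr compound exposure, 0.39–200 uM; ArrayScan images at 20x, activity fitted in both directions relative to DMSO.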

[15] = APR_HepG2_MitoMass_24hr: Apredica 24-hour HepG2 Assay for Mitochondrial Mass (AID 2282912); settings: high-content imaging, actives raise or lower the signal
How it was run: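 The liver line HepG2 was dosed in duplicate across a 0.39–200 uM series, with final DMSO held at 0.5% v/v, and harvested at 24 hr. High-content imaging measured mitochondrial dye staining.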

[16] = APR_HepG2_p53Act_24hr: Apredica 24-hour HepG2 Assay for p53 Activation (AID 2282913); settings: high-content imaging, actives raise or lower the signal;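 further: p53 protein immunofluorescence averaged per cell in HepG2 with Hoechst nuclei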
How it was run: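 Following 24 hr dosing of HepG2 at 0.39–200 uM, the cells undergo formaldehyde fixation, Triton permeabilization and multiplexed antibody labeling that includes p53 (Cy5). Signal from the imaging is referenced to DMSO solvent controls.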

[17] = APR_HepG2_CellCycleArrest_72hr: Apredica 72-hour HepG2 Assay for Cell Cycle Arrest (AID 2282914); settings: high-content imaging, actives raise or lower the signal
How it was run: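 Using multiplexed high-content imaging, HepG2 nuclei stained with Hoechst 33342 (2 ug/mL) were analysed for DNA content after fixation and permeabilization. Treatment lasted 72 hr across 0.39–200 uM in duplicate with final DMSO 0.5% v/v; DMSO served as negative control.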

[18] = APR_HepG2_MicrotubuleCSK_1hr: Apredica 1-hour HepG2 Assay for Microtubule CSK Stabilty (AID 2282669); settings: HepG2 microtubule cytoskeleton imaging, actives raise or lower the signal
How it was run: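 HepG2 cells exposed 1 h to 0.39–200 uM compound (0.5% DMSO, duplicates), then formaldehyde-fixed, permeabilized and immunostained for alpha-tubulin with Hoechst nuclei. Imaged by ArrayScan high-content analysis; bidirectional fit versus DMSO.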

[19] = APR_HepG2_P-H2AX_1hr: Apredica 1-hour HepG2 Assay for H2AX Phosphorylation (AID 2282673); settings: high-content imaging, actives raise or lower the signal
How it was run: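 HepG2 dosed 1 hr at 0.39-200 uM (0.5% DMSO final), duplicate. Fixed in 3.7% formaldehyde, Triton permeabilized, immunostained for phospho-histone H2A.x (1:200) with Hoechst 33342; ArrayScan 20x imaging, bidirectional fit vs DMSO.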

Measured: AC50

COc1cc(OC)nc(NC(=O)NS(=O)(=O)c2ncccc2OCC(F)(F)F)n1
not listed: [18] | [19]
inactive: all other assays above

OC(c1ccc(Cl)cc1)(c1ccc(Cl)cc1)C(Cl)(Cl)Cl
active: [2] 89.3 µM | [3] 110 µM | [4] 109 µM | [9] 30.9 µM | [10] 74.1 µM | [11] 43.1 µM | [16] 112 µM
not listed: [5] | [7] | [19]
inactive: all other assays above

COc1cc(Cl)c(OC)cc1Cl
not listed: [5] | [19]
inactive: all other assays above

CCCCOCN(C(=O)CCl)c1c(CC)cccc1CC
active: [9] 47.5 µM | [11] 35.3 µM | [12] 31.2 µM
not listed: [7] | [18] | [19]
inactive: all other assays above

CC(C)C1(C)N=C(c2ncccc2C(=O)O)NC1=O (stereo not drawn)
not listed: [8] | [18] | [19]
inactive: all other assays above

O=C(Nc1ccccc1-c1ccc(Cl)cc1)c1cccnc1Cl
active: [14] 66.8 µM
not listed: [7] | [18]
inactive: all other assays above

O=C(O)c1c(Cl)ccc2cc(Cl)cnc12
not listed: [4] | [5] | [8] | [16] | [18]
inactive: all other assays above

CCOc1nc(F)cc2nc(S(=O)(=O)Nc3c(Cl)cccc3Cl)nn12
not listed: [7] | [8] | [18] | [19]
inactive: all other assays above
